Data reported in PubChem BioAssay (NCI).
About 83,000 compounds went through this panel and 20% of them were active in at least one assay; those are over-represented in the sample as a whole.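 Values shown are percent growth following 48 h exposure of cells in 96-well plates to a single concentration of compound; below 10 was considered active.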 A number with no mark means an inactive call. Active and inactive are the calls of the source.

Experiments:
Test in all cases: NCI-60 one-dose screen, 48 h (100 = growth as untreated, 0 = no growth, -100 = all killed)
[1] = system: K-562 leukemia; conditions: 10 µM unless noted
[2] = system: MALME-3M melanoma; conditions: 10 µM unless noted
[3] = system: MDA-MB-231 breast; conditions: 10 µM unless noted
[4] = system: RXF 393 renal; conditions: 10 µM unless noted
[5] = system: SF-268 CNS; conditions: 10 µM unless noted
[6] = system: SF-295 CNS; conditions: 10 µM unless noted
[7] = system: SF-539 CNS; conditions: 10 µM unless noted
[8] = system: UACC-257 melanoma; conditions: 10 µM unless noted
[9] = system: M14 melanoma; conditions: 10 µM unless noted
[10] = system: HCT-15 colon; conditions: 10 µM unless noted
[11] = system: HT29 colon; conditions: 10 µM unless noted
[12] = system: SNB-75 CNS; conditions: 10 µM unless noted
[13] = system: SNB-19 CNS; conditions: 10 µM unless noted
[14] = system: U251 CNS; conditions: 10 µM unless noted
[15] = system: PC-3 prostate; conditions: 10 µM unless noted
[16] = system: SK-MEL-5 melanoma; conditions: 10 µM unless noted
[17] = system: LOX IMVI melanoma; conditions: 10 µM unless noted
[18] = system: SK-MEL-28 melanoma; conditions: 10 µM
[19] = system: SK-MEL-2 melanoma; conditions: 10 µM unless noted
[20] = system: UACC-62 melanoma; conditions: 10 µM unless noted

Row | Structure (SMILES) | growth [1] | growth [2] | growth [3] | growth [4] | growth [5] | growth [6] | growth [7] | growth [8] | growth [9] | growth [10] | growth [11] | growth [12] | growth [13] | growth [14] | growth [15] | growth [16] | growth [17] | growth [18] | growth [19] | growth [20]
1 | CC1(O)COCCCCOc2c(CN)cccc2NC(=O)c2nc(cnc2N)-c2ccc(cc2)S(=O)(=O)C(C)(C)C1 (centres undefined) | 0.195% (active) | -86.6% (active) | -76.3% (active) | -76.2% (active) | -66.6% (active) | -90.3% (active) | -93.4% (active) | -66.4% (active) | -76.7% (active) | -82.7% (active) | 1.64% (active) | -60.3% (active) | -55.9% (active) | -74.9% (active) | 14% | -94.9% (active) | -86.3% (active) | -87.8% (active) | -32.6% (active) | –
2 | CC(=O)c1ccc(Cc2ccc(C(C)=O)s2)s1 | 94.1% | 106% | 99.8% | 104% | 101% | 114% | 94.1% | 111% | 107% | 99% | 103% | 96.9% | – | 98% | 93.8% | 100% | 93.7% | 112% | 98.9% | 96.4%
3 | O=C(/C=C/c1ccc(C(F)(F)F)cc1)c1ccc(Nc2nc(NCCO)nc(N3CCOCC3)n2)cc1 | 5.46% (active) | 97% | 46.7% | 73.9% | 36% | 81.4% | 50.6% | 98.9% | 37.5% | 7.59% (active) | 7.26% (active) | 40.1% | – | -51.3% (active) | 25.3% | 46.3% | 3.82% (active) | 94.1% | 109% | 56%
4 | CCOc1ccc2c(c1)CN(Cc1ccc(Cl)cc1)CO2 | 57.2% | 30.1% | 35.2% | -3.87% (active) | 24.9% | -7.02% (active) | 1.31% (active) | 70.9% | 55.6% | 70% | 57.3% | -39.4% (active) | – | 25.4% | 49.1% | 74.1% | 35.2% | 41.9% | 50.4% | 62.4%
5 | O=C(CCc1nnc2sc(Cc3ccccc3Cl)nn12)c1nc2ncccc2[nH]1 | 102% | 94.4% | 73% | 104% | 85.5% | 99.6% | 94.2% | 107% | 96.5% | 98.9% | 104% | 67.7% | 93.3% | 104% | 85.6% | – | 88% | 96.2% | 97.9% | –
6 | O=C(Nc1ccc(N2CCNCC2)cc1)c1[nH]ncc1Nc1cc(C2CC2)ncn1 | 24.2% | 61.5% | 81.1% | 46.5% | 60% | 76.9% | 46.1% | 75.9% | 45.3% | 35.6% | 49.2% | 31.5% | – | 68.6% | 30.2% | 52.3% | 36.1% | 79.5% | 64.5% | 50%
7 | Cc1nc(Nc2ccccn2)sc1C(=O)/C=C/c1ccc(Cl)cc1 | 8.43% (active) | 50.3% | 20.4% | 20.2% | 19.9% | 4.33% (active) | -8.91% (active) | 41.8% | 11.6% | 11.7% | 5.45% (active) | 11.9% | 32.7% | 14.8% | – | -32.4% (active) | 15.8% | 61.8% | 31.6% | 48.2%
8 | Cc1cc(OC(=O)c2ccc([N+](=O)[O-])cc2)nc2[nH]c(=O)sc12 | 102% | 107% | 103% | 108% | 97.5% | 103% | 98.5% | 104% | 102% | 103% | 105% | 90.6% | 98.6% | 97.1% | – | 100% | 98.8% | 109% | 104% | 102%
9 | COc1ccc(CSc2nnc(SCC(=O)Nc3ccc(Cl)cc3)s2)cc1 | 15.6% | 121% | 72.1% | 104% | 70.5% | -12.6% (active) | 86.6% | 99% | 39.9% | 48.1% | 98.5% | 93.2% | 90.9% | – | 58.6% | – | 46.8% | 87.2% | 124% | 18.2%
